# In PubChem BioAssay:
# “And” between values parts separate entries of the source, which are not always exact repeats. Equal entries are not always repeated. A number with no mark means an inactive call. The list shows a part of the results. The source made the active and inactive calls.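 The calls were made as follows, unless noted: active = mean inhibition above 46.68%, the untreated control wells mean plus 3 SD; inactive = the rest.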
# Columns and labels:
# [1] = molecular target: Nuclear receptor coactivator 3 (Homo sapiens) (UniProt Q9Y6Q9); test: NCOA3 GAL4-fusion reporter inhibition – cell-based, luminescence, quadruplicate, confirmation (AID 588792;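 active = mean inhibition over 43.08%, the solvent-only control mean plus 3 SD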;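 also: 0% = DMSO treated cells and 100% = gossypol at 36 µM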); conditions: HEK293 GAL4-SRC3 luciferase reporter, at 3.6 µM, stronger effect = higher value
# [2] = system: transactivating tegument protein VP16 (Human herpesvirus 1), Gal4-VP16 luciferase reporter; test: repression of VP16-driven luciferase reporter – cell-based, luminescence, high throughput, counter-screen for SRC3 inhibitor project (AID 588794; in the data active = inhibition above about 30%); conditions: mammalian cells, at 3.6 µM, stronger effect = higher value
# [3] = molecular target: Nuclear receptor coactivator 1 (Homo sapiens) (UniProt Q15788); test: NCOA1 GAL4-fusion reporter inhibition – cell-based, luminescence, quadruplicate, confirmation (AID 588820); conditions: HEK293 GAL4-SRC1 luciferase reporter, at 3.6 µM, stronger effect = higher value;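 also: 0% = DMSO wells and 100% = gossypol 36 µM treated wells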
# [4] = repression of VP16-driven luciferase reporter – cell-based, luminescence, high throughput, counter-screen for SRC1 inhibitor project (AID 588824; in the data active = inhibition above about 25%); conditions: cell-based VP16 transactivation luciferase luminescence; at 3.6 µM; stronger effect = higher value
# [5] = StAR promoter reporter inhibitors, counter-screen for LRH-1 inverse agonist project, cell-based, luminescence, high throughput (AID 651611; in the data active = inhibition above about 28%); conditions: StAR promoter luciferase reporter counterscreen, at 3.6 µM, stronger effect = higher value
# [6] = molecular target: Nuclear receptor subfamily 5 group A member 2 (Homo sapiens) (UniProt O00482); test: NR5A2 activity suppression in reporter cells – cell-based, luminescence, confirmation (AID 651613; in the data active = inhibition above about 42%;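 also: HEK293T cells co-transfected with LRH-1 and StAR promoter luciferase reporter; 0% = vehicle wells and 100% = parental cells lacking receptor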); conditions: cell-based LRH-1 luciferase reporter, inverse agonism; at 3.6 µM; stronger effect = higher value
# [7] = molecular target: Steroidogenic factor 1 (Homo sapiens) (UniProt Q13285); test: inverse agonism at SF1 nuclear receptor – cell-based, luminescence, high throughput, counter-screen for LRH-1 inverse agonist project (AID 651614; in the data active = inhibition above about 44%;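 also: cells cotransfected with StAR promoter reporter and SF1 expression vector; 0% = vehicle on cells with receptor and 100% = vehicle on cells lacking receptor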); conditions: cell-based SF1 luciferase reporter, at 3.6 µM, stronger effect = higher value
# [8] = compounds suppressing VP16-driven luciferase signal – cell-based, luminescence, high throughput, counter-screen for LRH-1 inverse agonist project (AID 651615; in the data active = inhibition above about 33%); conditions: Gal4-VP16 luciferase reporter cells, at 3.6 µM, stronger effect = higher value
# [9] = molecular target: Photoreceptor-specific nuclear receptor (Homo sapiens) (UniProt Q9Y5X4); test: retest of NR2E3-NCOR disrupting agonists – cell-based, luminescence, CHO-S two-hybrid, confirmation (AID 624378;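 active = average inhibition above a cutoff equal to the mean inhibition of all tested compounds plus one SD, cut at about 70% in these data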;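 also: 0% = DMSO in NR2E3 cells and 100% = DMSO in cells lacking NR2E3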); conditions: CHO-S mammalian two-hybrid NR2E3-NCOR, luciferase luminescence; at 3.98 µM; stronger effect = higher value
# [10] = nonselective effects on VP16 transactivation – cell-based, luminescence, CHO-S, high throughput, counter-screen for NR2E3 agonist project, confirmation (AID 624379;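 active = mean inhibition above a cutoff equal to the average over all tested compounds plus one standard deviation, cut at about 70% in these data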;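 also: luciferase from a UAS reporter driven by GAL4-VP16 transactivation; 0% = DMSO with VP16-transfected cells and 100% = DMSO with cells lacking VP16; higher means less reporter light so more repression of VP16 activity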); conditions: CHO-S GAL4-VP16 luciferase reporter, at 3.98 µM, stronger effect = higher value
# [11] = system: transactivating tegument protein VP16 (Human herpesvirus 1); test: compounds suppressing VP16-driven luciferase signal – cell-based, luminescence, single concentration, counter-screen for SRC2 inhibitor project (AID 652007; in the data active = inhibition above about 36%); conditions: cell-based VP16 transactivation luciferase reporter, at 8.9 µM, stronger effect = higher value
# [12] = molecular target: Nuclear receptor coactivator 2 (Homo sapiens) (UniProt Q15596); test: inhibition of GAL4-SRC2 driven luciferase expression – cell-based, luminescence, HEK293, triplicate, confirmation (AID 652008;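 active = mean inhibition above 46.5%, the solvent-only control mean plus 3 SD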;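 also: 0% = DMSO-treated cells and 100% = Gossypol at 36 µM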); conditions: HEK293 GAL4-SRC2 luciferase reporter, at 8.9 µM, stronger effect = higher value
# Chain of Nuclear receptor coactivator 2 (Homo sapiens) (Q15596 whole entry, looked up, the tested form may be a part): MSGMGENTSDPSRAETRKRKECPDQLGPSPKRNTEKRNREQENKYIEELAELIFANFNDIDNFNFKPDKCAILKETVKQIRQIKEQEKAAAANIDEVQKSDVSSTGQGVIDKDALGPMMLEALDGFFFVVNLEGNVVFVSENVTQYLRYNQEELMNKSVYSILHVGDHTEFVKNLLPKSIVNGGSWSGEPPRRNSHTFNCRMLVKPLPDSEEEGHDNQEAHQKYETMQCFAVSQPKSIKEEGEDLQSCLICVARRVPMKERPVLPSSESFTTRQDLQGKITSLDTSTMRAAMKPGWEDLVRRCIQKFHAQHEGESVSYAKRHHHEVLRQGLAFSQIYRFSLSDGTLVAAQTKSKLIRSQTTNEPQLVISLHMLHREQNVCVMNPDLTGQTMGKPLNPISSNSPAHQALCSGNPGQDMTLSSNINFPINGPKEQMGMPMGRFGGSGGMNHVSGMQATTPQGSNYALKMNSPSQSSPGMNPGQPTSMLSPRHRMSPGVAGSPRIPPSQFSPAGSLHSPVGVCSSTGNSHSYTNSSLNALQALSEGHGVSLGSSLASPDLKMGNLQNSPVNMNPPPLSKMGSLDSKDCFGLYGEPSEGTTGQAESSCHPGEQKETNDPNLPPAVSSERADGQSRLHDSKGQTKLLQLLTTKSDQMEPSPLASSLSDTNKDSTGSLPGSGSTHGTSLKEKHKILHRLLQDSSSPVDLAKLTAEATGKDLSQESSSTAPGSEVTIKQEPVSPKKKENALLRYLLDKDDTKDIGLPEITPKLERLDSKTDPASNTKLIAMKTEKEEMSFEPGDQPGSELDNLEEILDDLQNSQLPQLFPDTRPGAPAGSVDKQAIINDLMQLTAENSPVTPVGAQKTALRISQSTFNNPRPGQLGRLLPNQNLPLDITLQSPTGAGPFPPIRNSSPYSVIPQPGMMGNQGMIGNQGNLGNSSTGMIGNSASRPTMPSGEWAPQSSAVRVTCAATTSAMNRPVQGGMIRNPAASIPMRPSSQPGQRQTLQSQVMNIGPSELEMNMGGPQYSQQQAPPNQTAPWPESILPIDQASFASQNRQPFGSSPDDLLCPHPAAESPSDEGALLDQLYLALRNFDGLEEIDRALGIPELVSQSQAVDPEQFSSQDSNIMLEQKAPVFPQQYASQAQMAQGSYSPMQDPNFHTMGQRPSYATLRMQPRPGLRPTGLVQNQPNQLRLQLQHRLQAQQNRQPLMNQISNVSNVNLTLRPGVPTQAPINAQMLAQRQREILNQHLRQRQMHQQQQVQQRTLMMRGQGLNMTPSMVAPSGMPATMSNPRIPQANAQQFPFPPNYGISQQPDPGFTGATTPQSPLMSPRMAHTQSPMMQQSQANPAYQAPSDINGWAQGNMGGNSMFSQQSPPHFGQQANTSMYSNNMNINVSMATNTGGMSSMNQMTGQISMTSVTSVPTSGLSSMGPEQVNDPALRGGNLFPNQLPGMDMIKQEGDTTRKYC
# Chain of Nuclear receptor coactivator 3 (Homo sapiens) (Q9Y6Q9 whole entry, looked up, the tested form may be a part): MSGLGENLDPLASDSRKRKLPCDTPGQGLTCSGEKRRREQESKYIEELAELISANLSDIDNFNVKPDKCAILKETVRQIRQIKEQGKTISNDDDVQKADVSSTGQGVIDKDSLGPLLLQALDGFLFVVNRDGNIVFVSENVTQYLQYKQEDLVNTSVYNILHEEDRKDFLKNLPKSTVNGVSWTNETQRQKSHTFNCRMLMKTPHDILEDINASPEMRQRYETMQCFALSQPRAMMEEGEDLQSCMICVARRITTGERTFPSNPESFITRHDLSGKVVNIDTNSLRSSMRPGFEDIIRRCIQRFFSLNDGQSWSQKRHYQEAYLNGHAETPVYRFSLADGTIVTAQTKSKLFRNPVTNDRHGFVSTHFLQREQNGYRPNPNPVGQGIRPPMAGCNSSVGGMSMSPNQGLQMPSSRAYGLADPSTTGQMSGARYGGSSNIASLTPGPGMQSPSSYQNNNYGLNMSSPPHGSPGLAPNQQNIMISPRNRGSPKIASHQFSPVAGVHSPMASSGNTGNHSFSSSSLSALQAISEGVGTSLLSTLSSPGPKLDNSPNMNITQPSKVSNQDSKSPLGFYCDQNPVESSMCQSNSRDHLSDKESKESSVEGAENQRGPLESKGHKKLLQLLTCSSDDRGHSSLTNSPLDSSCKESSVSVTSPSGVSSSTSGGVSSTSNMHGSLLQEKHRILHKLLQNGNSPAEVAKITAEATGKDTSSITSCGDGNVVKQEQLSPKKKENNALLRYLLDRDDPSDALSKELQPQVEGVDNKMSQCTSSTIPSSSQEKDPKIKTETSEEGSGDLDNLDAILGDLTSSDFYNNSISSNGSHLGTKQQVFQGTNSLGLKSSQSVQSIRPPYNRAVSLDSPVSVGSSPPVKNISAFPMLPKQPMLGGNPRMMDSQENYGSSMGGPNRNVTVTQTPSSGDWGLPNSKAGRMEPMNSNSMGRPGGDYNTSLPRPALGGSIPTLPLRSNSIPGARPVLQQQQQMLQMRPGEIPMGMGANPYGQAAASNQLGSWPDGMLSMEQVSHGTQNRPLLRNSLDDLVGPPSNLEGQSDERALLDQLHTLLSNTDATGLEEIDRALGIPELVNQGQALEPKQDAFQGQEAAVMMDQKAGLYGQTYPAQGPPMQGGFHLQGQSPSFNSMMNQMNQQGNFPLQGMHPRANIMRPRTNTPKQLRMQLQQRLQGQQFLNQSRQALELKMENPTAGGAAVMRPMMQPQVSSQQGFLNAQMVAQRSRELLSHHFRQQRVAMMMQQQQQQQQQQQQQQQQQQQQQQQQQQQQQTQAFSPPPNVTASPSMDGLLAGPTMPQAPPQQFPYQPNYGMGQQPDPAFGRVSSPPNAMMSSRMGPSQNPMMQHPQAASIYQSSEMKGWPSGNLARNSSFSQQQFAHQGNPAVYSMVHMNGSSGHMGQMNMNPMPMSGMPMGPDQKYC
# Chain of Nuclear receptor subfamily 5 group A member 2 (Homo sapiens) (O00482 whole entry, looked up): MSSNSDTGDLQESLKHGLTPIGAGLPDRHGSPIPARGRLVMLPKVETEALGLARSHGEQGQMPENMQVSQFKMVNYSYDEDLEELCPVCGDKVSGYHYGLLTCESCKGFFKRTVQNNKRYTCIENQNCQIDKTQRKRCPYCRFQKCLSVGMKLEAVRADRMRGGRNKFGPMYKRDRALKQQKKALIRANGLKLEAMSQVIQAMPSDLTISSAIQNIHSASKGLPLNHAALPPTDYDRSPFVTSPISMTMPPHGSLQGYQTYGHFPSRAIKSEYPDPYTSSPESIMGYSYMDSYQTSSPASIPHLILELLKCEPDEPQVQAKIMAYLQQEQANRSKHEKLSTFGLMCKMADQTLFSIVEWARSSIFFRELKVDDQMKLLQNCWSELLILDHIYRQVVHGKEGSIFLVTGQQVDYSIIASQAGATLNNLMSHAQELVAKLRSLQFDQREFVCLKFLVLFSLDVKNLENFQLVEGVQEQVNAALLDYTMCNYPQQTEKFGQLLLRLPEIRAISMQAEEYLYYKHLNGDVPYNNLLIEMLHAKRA
# Chain of Nuclear receptor coactivator 1 (Homo sapiens) (Q15788 whole entry, looked up, the tested form may be a part): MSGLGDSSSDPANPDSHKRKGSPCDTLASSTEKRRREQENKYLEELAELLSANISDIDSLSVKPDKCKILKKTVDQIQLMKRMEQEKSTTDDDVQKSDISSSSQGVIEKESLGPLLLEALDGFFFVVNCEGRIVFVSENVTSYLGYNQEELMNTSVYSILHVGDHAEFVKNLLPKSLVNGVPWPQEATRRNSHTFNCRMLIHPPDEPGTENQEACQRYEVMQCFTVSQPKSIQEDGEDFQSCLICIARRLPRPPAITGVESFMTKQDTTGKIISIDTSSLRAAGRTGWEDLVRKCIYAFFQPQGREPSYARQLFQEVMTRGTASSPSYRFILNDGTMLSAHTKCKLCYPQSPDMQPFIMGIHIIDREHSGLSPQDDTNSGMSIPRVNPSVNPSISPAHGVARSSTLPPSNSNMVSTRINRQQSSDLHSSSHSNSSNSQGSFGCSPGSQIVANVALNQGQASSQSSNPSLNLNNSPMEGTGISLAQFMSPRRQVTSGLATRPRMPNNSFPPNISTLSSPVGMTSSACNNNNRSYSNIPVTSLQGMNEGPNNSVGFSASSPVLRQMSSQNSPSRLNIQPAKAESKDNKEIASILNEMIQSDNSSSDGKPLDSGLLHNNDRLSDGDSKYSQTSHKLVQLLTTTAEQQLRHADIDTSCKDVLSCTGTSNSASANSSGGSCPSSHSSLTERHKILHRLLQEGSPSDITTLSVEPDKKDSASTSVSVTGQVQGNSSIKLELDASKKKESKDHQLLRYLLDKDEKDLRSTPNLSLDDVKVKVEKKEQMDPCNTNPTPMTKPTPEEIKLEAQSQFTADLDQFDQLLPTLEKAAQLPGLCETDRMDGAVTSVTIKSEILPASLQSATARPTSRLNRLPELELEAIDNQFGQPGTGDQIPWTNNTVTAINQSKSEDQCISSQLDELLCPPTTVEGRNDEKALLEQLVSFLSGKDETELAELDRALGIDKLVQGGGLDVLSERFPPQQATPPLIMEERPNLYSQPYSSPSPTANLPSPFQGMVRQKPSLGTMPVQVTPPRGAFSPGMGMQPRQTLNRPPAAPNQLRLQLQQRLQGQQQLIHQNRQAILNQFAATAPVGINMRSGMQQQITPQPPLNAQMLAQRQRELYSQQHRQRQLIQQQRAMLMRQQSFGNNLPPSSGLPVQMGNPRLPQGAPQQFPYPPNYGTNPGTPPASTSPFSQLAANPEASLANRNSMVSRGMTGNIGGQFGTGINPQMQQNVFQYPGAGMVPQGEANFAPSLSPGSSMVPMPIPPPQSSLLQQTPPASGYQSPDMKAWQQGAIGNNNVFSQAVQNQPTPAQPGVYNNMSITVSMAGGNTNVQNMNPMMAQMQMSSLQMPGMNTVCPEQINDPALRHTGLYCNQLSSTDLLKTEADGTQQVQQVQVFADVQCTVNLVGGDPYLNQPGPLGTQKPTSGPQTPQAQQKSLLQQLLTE
SMILES,inhibition [1],inhibition [2],inhibition [3],inhibition [4],inhibition [5],inhibition [6],inhibition [7],inhibition [8],inhibition [9],inhibition [10],inhibition [11],inhibition [12]
CC(=O)c1c(C)n(C2CCCCC2)c2ccc(O)cc12,81.2% (active),58.5% (active),68.4% (active),60.2% (active),–,–,–,–,–,–,–,–
COC1CC2C=C(C)C=CC=CC(=O)NC(c3ccccc3)CC=CCCC(O)CC(=O)C2=C1O (stereo not drawn),75.1% (active),84% (active),29.9%,84.7% (active),81.7% (active),107% (active),95.6% (active),89.8% (active),–,–,–,–
CC(C)CC(NC(=O)CCCNC(=O)CCC(=O)OC1O[C@H]2OC3(C)CC[C@H]4[C@H](C)CCC(C1C)C24OO3)C(=O)O (stereo partly drawn),54.4% (active),77.2% (active),53.3% (active),76.9% (active),72.2% (active),101% (active),91% (active),86.4% (active),–,–,–,–
O=c1[nH]c2ccccc2n1C1CCN(C(c2ccccc2)c2nnnn2Cc2ccccc2)CC1 (stereo not drawn),64.1% (active),16.8%,-21.5%,15.1%,–,–,–,–,30.7%,4.07%,–,–
O=c1[nH]c2ccccc2n1C1CCN(C(c2ccccc2OC(F)(F)F)c2nnnn2Cc2ccccc2)CC1 (stereo not drawn),-2.46%,2.54%,-29%,0.5%,–,–,–,–,–,–,–,–
C[C@H]1O[C@@H](OC2CC[C@]3(C=O)[C@H]4CC[C@]5(C)[C@@H](C6=CC(=O)OC6)CC[C@]5(O)[C@@H]4CC[C@]3(O)C2)CC2OC(C)(C)OC21 (stereo partly drawn),94.5% (active),85.3% (active),65.8% (active),83.1% (active),97.6% (active),111% (active),99.5% (active),93.3% (active),–,–,–,–
Cc1ccc(-c2cc(-c3ccc(C)cc3)[n+](C)o2)cc1,62.4% (active),47.2% (active),-3.35%,47.1% (active),27.6%,78.7% (active),65.7% (active),67.3% (active),–,–,–,–
CCN1/C(=C/C=C/C2=[N+](CC)c3ccccc3C2(C)C)C(C)(C)c2ccccc21,97.1% (active),87.3% (active),51.5% (active),87.5% (active),86.7% (active),110% (active),96.1% (active),96.7% (active),–,–,–,–
Cc1c2ccncc2c(C)c2c1[nH]c1ccccc12,24%,45.9% (active),25.6%,42.1% (active),–,–,–,–,–,–,–,–
CCC(C)NC(=O)CCC(=O)OC1O[C@H]2OC3(C)CC[C@H]4[C@H](C)CCC(C1C)C24OO3 (stereo partly drawn),63.7% (active),83.6% (active),47.4% (active),82% (active),75% (active),102% (active),91.8% (active),84.7% (active),–,–,–,–
O=c1[nH]c2ccccc2n1C1CCN(C(c2ccccc2)c2nnnn2-c2ccc3c(c2)OCCO3)CC1 (stereo not drawn),41.3%,14.1%,-15.1%,16.1%,–,–,–,–,–,–,–,–
CN(C)c1ccc(/C=C/c2cc[n+](C)c3ccccc23)cc1,55.9% (active) and 45.3% (active),74% (active) and 71.3% (active),40.2% and 45.5%,77.9% (active) and 78.6% (active),72.7% (active) and 74.2% (active),102% (active) and 107% (active),86.9% (active) and 89.7% (active),82% (active) and 84% (active),–,–,–,–
COc1cccc(C(c2nnnn2Cc2ccccc2)N2CCC(n3c(=O)[nH]c4ccccc43)CC2)c1OC (stereo not drawn),25.4%,8.5%,-25.2%,20.2%,–,–,–,–,–,–,–,–
O=c1[nH]c2ccccc2n1C1CCN(C(CCc2ccccc2)c2nnnn2Cc2ccccc2)CC1 (stereo not drawn),34.6%,40.3% (active),12%,36.7% (active),–,–,–,–,–,–,–,–
O=C1/C(=C/c2ccccc2)C[C@@]2(O)[C@H]3Cc4ccc(O)c5c4[C@@]2(CCN3CC2CC2)C1O5 (stereo partly drawn),92.8% (active),73.1% (active),85.4% (active),73.2% (active),–,–,–,–,–,–,–,–
CCOc1ccc(-c2c(C)n(-c3ccc(OCC)cc3)c3[n+]2CCCCC3)cc1,96.3% (active),89% (active),74% (active),87.2% (active),–,–,–,–,–,–,–,–
CC(=NCc1ccc(F)cc1)c1c(O)n(C)c(=O)n(C)c1=O,11%,49.6% (active),12.8%,49.7% (active),39.6% (active),51.4% (active),73% (active),62.8% (active),–,–,–,–
COc1ccc(-c2cc(-c3ccccc3)[n+](C)c(-c3ccccc3)c2)cc1,35.9%,57.7% (active),34.3%,51.3% (active),60.2% (active),96% (active),84.5% (active),77.1% (active),–,–,–,–
O=C(Nc1ccc(OC(=O)N2CCCCC2)cc1)N1CCOCC1,24.1%,1.46%,9.87%,-2.66%,29.4% (active),19.7%,37.9%,14.3%,–,–,35%,68.5% (active)
C[C@@H]1O[C@@H](O[C@@H]2C=C3CCC4C(CC[C@]5(C)[C@@H](c6ccc(=O)oc6)CC[C@]45O)[C@@]3(C)CC2)[C@H](O)[C@H](O)[C@H]1O (stereo partly drawn),97.5% (active),90.9% (active),84.9% (active),89.9% (active),97% (active),110% (active),98.9% (active),96.5% (active),–,–,74.1% (active),60.1% (active)
CCCCN=C[C@]12CCC(O)CC1(O)CCC1[C@@H]2CC[C@]2(C)[C@H](C3C=CC(=O)O3)CCC12O (stereo partly drawn),94% (active),75.5% (active),42%,75% (active),97% (active),110% (active),98.5% (active),85.2% (active),–,–,69.6% (active),20.9%
CCC(C)C1NC(=O)C(NC(=O)C(CC(C)C)N(C)C(=O)C2CCCN2C(=O)C(C)O)C(C)OC(=O)C(Cc2ccc(OC)cc2)N(C)C(=O)C2CCCN2C(=O)C(CC(C)C)NC(=O)[C@H](C)C(=O)[C@H](C(C)C)OC(=O)CC1O (stereo partly drawn),99.5% (active),98.2% (active),98.5% (active),98.1% (active),96.4% (active),111% (active),98.4% (active),99% (active),–,–,82.2% (active),79.6% (active)
Cc1cc(-c2ccccc2)cc(-c2ccccc2)[n+]1CCc1ccccc1,37.8%,52.1% (active),27.1%,51.7% (active),51.1% (active),91.6% (active),75.2% (active),73.2% (active),–,–,–,–
